Data from PubChem BioAssay (NCATS).
Records with an inconclusive call do not appear. The source made the active and inactive calls. Calls follow the shape of the dose curve; as a rule, active = well fitted curve in the direction sought with a large enough effect; inconclusive = small, poorly fitted or top-dose-only effect, or another doubt; inactive = no such curve, though single readings can be large; an effect the other way counts as inactive or inconclusive.

What was measured:
[1] = target: Glutathione peroxidase 1 (Homo sapiens) (UniProt P07203); test: Primary qHTS Assay for Inhibitors of Recombinant Selenoprotein Glutathione Peroxidase 1 (GPX1) (AID 1845191); also: nearly all actives have a fitted effect of over 65% in size; as to activity, negative = inhibition: % is scaled to controls: 0 for no effect and ±100 for the full control effect
Glutathione peroxidase 1 (Homo sapiens), sequence (P07203 whole entry, looked up): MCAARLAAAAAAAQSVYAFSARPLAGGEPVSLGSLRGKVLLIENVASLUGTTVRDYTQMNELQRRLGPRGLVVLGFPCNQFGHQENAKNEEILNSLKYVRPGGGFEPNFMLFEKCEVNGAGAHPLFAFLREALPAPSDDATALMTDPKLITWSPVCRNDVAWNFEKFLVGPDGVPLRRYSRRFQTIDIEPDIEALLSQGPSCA
Outline: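 GR-coupled readout: NADPH consumption tracked by fluorescence, ex 340/em 450 nm, at t=0 and after 15 min at RT. Final mix 10 nM GPX1, 1 mM GSH, 0.5 mM CHP, 0.5 mM NADPH, 100 nM GR, 0.01% BSA, following 30 min enzyme–compound preincubation.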

[2] = target: Phospholipid hydroperoxide glutathione peroxidase GPX4 (Homo sapiens) (UniProt P36969); test: Primary qHTS Assay for Inhibitors of Recombinant Selenoprotein Glutathione Peroxidase 4 (GPX4) (AID 1845192); also: nearly all actives have a fitted effect of over 65% in size; as to activity change, negative = inhibition: series mostly up to about 50 µM; % is scaled to controls: 0 for no effect and ±100 for the full control effect
Phospholipid hydroperoxide glutathione peroxidase GPX4 (Homo sapiens), sequence (P36969 whole entry, looked up): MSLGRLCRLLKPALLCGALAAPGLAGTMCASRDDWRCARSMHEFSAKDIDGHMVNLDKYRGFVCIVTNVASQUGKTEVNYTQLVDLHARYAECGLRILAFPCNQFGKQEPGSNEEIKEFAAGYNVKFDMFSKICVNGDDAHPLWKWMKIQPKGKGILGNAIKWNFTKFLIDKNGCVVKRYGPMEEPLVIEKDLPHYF
Outline: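 Steps: GPX4 plus compound, 30 min RT; add GR/GSH/NADPH master mix; start with cumene hydroperoxide; read 340/450 nm fluorescence at 0 and 15 min. Finals were 200 nM GPX4, 1 mM GSH, 0.5 mM CHP, 0.5 mM NADPH, 100 nM GR.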

[3] = target: Luciferin 4-monooxygenase (Photinus pyralis) (UniProt P08659); test: Primary firefly luciferase (FLuc) qHTS assay for identification of artifact compounds. (AID 1845220); also: nearly all actives have a fitted effect of over 60% in size;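 as to activity change, negative = inhibition: series mostly up to about 54 µM; plate controls were DMSO vehicle for no effect and no enzyme for full effect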
Outline: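 D-luciferin and ATP (10 uM each, final) in Tris acetate buffer pH 7.6 were incubated with compounds for 15 min at room temperature. The reaction was started with 10 nM Photinus pyralis luciferase and luminescence read after 5 min. Percent inhibition was fitted to a 4-parameter Hill equation.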

[4] = Primary fluorescence-based thiol-reactive (MSTI) qHTS assay for identification of artifact compounds. (AID 1845221); also: nearly all actives have a fitted effect of over 65% in size; also: potency is read from the fitted curve at half-maximal effect;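 as to activity change, negative = thiol reactive: series mostly up to about 54 µM; thiol-reactive compounds lower the probe fluorescence signal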
Outline: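 In PBS pH 7.4 with 2% DMSO, each compound met 4 uM MSTI for one hour at ambient temperature, shielded from light, before fluorescence detection.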

[5] = system: Nanoluciferase (engineered Oplophorus gracilirostris luciferase); test: Primary Nanoluciferase (NLuc) qHTS assay for identification of artifact compounds. (AID 1845222);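 also: series mostly up to about 54 µM; 0% = DMSO and -100% = no enzyme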
Outline: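 Diluted conditioned medium from NLuc-expressing S16 cells treated with compounds for 15 min at room temperature, then Nano-Glo substrate added; luminescence read after 5 min. Percent inhibition versus no-enzyme and DMSO controls fitted to 4-parameter Hill equation.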

[6] = Primary redox qHTS assay for identification of artifact compounds. (AID 1845223);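 also: 0% = DMSO and 100% = reference compound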
Outline: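 Redox-cycling detection via DTT (250 uM final) oxidation coupled to Amplex Red (25 uM)/HRP (250 mU/mL) in HBSS. 15 min preincubation plus 30 min after DTT, room temperature. Ex/Em 525/598 nm; 4-parameter Hill fit against DMSO and 10 uM DA3003.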

COC1CC(O[C@H]2CC[C@]3(C)C4CC[C@]5(C)C(C6=CC(=O)OC6)=CCC56OC46CC[C@@H]3C2)OC(C)C1O[C@@H]1O[C@H](CO[C@@H]2O[C@H](CO)[C@@H](O)[C@H](O)[C@H]2O)[C@@H](O)[C@H](O)[C@H]1O (some centres undefined)
inactive: Potency [1] | Potency [2] | outcome [3] inactive [at 11.6 µM] | activity change, negative = thiol reactive [4] 101% [at 11.5 µM] | activity, negative = inhibition [5] 0% [at 11.6 µM] | redox activity (% of DA3003) [6] 3.85% [at 11.5 µM]

O=S(=O)(N[C@H]1CCCC[C@@H]1N1CCOCC1)c1ccc(Cl)cc1
inactive: Potency [1] | Potency [2] | Potency [3] | Potency [4] | Potency [5] | Potency [6]

CCOc1ccc(Cc2nc(-c3c(C)nc4ccccn34)cs2)cc1
active: Potency [4] 1680 nM
inactive: Potency [1] | Potency [2] | Potency [3] | Potency [5] | Potency [6]

O=C(NCc1ccc(OC(F)(F)F)cc1)C1c2c(F)cccc2C(=O)N1CCc1ccccn1 (centres undefined)
inactive: Potency [1] | Potency [2] | Potency [3] | Potency [4] | Potency [5] | Potency [6]

CS/C=C/C(=O)O[C@@H]1CCC2=CC(=O)C(=C(C)C)C[C@]2(C)[C@H]1C
inactive: Potency [1] | Potency [2] | Potency [3] | Potency [4] | Potency [5] | Potency [6]

O=C(CCl)Nc1cccc(NC2=NS(=O)(=O)c3ccccc32)c1
inactive: Potency [1] | Potency [2] | Potency [3] | Potency [4] | Potency [5] | Potency [6]

CC(=O)OCC(=O)[C@@]12O[C@@H]1C[C@H]1[C@@H]3CC=C4C[C@@H](O)CC[C@]4(C)[C@H]3CC[C@@]12C
inactive: Potency [1] | Potency [2] | Potency [3] | Potency [4] | Potency [5] | Potency [6]

CC(C)=C1C[C@@]2(C)C(=CC1=O)CC[C@@H](OC(=O)/C(C)=C/CO)[C@@H]2C
inactive: Potency [1] | Potency [2] | Potency [3] | Potency [4] | Potency [5] | Potency [6]

O=C(Nc1ccc(CN2CCOCC2)cc1)c1ccc(-c2cccc(Cl)c2)o1
inactive: Potency [1] | Potency [2] | Potency [3] | Potency [4] | Potency [5] | Potency [6]

CC1(C=O)CCCC2(C)C1CCC13CC(CO)C(CCC12)C3 (centres undefined)
inactive: Potency [1] | Potency [2] | Potency [3] | Potency [4] | Potency [5] | Potency [6]

CCNC(=O)N1CCCN(c2ccc(C(=O)NCCc3ccc(Cl)cc3Cl)cc2NC(=O)c2cccc(Cl)c2)CC1
inactive: Potency [1] | Potency [2] | Potency [3] | Potency [4] | Potency [5] | Potency [6]

COc1ccc(S(=O)(=O)Nc2c(C)cc(C)cc2C)cc1
inactive: Potency [1] | Potency [2] | Potency [3] | Potency [4] | Potency [5] | Potency [6]

Cn1c(SCC(=O)N2CCC[C@H]2C(=O)Nc2ccccc2-c2ccccc2)nc2ccccc21
inactive: Potency [1] | Potency [2] | Potency [3] | Potency [4] | Potency [5] | Potency [6]

N#Cc1ccc(COc2ccc(-c3cccc4nc(NC(=O)C5CC5)nn34)cc2)cn1
inactive: Potency [1] | Potency [2] | Potency [3] | Potency [4] | Potency [5] | Potency [6]

Cn1ncc(Cl)c1-c1cc(C(=O)NC(CN)Cc2ccc(F)c(F)c2)oc1Cl (centres undefined)
inactive: Potency [1] | Potency [2] | Potency [3] | Potency [4] | Potency [5] | Potency [6]

Cc1ccc(S(=O)(=O)NCc2ccc(C(=O)NCCN(Cc3ccccc3)C(C)C)cc2)cc1
inactive: Potency [1] | Potency [2] | Potency [3] | Potency [4] | Potency [5] | Potency [6]

COCCCNC(=O)c1ccc(Cn2c(=O)c3ccccc3n(Cc3ccc(C(C)C)cc3)c2=O)cc1
inactive: Potency [1] | Potency [2] | Potency [3] | Potency [4] | Potency [5] | Potency [6]

CCC(C)CNCC(=O)N1CCc2sccc2C1COc1cccc(C)c1 (centres undefined)
inactive: Potency [1] | Potency [2] | Potency [3] | Potency [4] | Potency [5] | Potency [6]

CC1=C(C(=O)Nc2cc(Cl)ccc2Cl)C(c2ccco2)C2=C(CCCC2=O)N1 (centres undefined)
inactive: Potency [1] | Potency [2] | Potency [3] | Potency [4] | Potency [5] | Potency [6]

Nc1ncnc2c1nc(Cl)n2C1OC2COP(=O)(O)OC2C1O (centres undefined)
inactive: Potency [1] | Potency [2] | Potency [3] | Potency [4] | Potency [5] | Potency [6]

C[C@@H]1O[C@@H](O[C@H]2[C@H](OC(=O)[C@]34CCC(C)(C)C[C@H]3C3=CCC5[C@@]6(C)C[C@H](O)[C@H](O[C@@H]7O[C@H](CO)[C@@H](O)[C@H](O)[C@H]7O)[C@](CO)(C(=O)O)C6CC[C@@]5(C)[C@]3(C)C[C@H]4O)OC[C@H](O)[C@@H]2O)[C@H](O)[C@H](O)[C@H]1O[C@@H]1OC[C@@H](O)[C@H](O[C@@H]2OC[C@](O)(CO)[C@H]2O)[C@H]1O (some centres undefined)
inactive: outcome [1] inactive [at 9.52 µM] | activity change, negative = inhibition [2] -2.46% [at 9.73 µM] | activity change, negative = inhibition [3] 1.03% [at 11.6 µM] | activity change, negative = thiol reactive [4] 423% [at 11.5 µM] | activity, negative = inhibition [5] 2.55% [at 11.6 µM] | redox activity (% of DA3003) [6] 8.49% [at 11.5 µM]

C=C1CO[C@@]2(O[C@H]3CC4C5CC=C6C[C@@H](O)C[C@@H](O[C@@H]7OC[C@H](O)[C@H](O[C@@H]8OC[C@@H](O)[C@H](O)[C@H]8O)[C@H]7O[C@@H]7O[C@@H](C)[C@H](OC(C)=O)[C@@H](OC(C)=O)[C@H]7OC(C)=O)[C@]6(C)C5CC[C@]4(C)[C@@H]3[C@@H]2C)[C@@H](O)[C@H]1OC1OC(C)C(O)C(O)C1O (some centres undefined)
inactive: activity, negative = inhibition [1] 0.917% [at 9.52 µM] | outcome [2] inactive [at 9.73 µM] | outcome [3] inactive [at 11.6 µM] | activity change, negative = thiol reactive [4] 69.1% [at 11.5 µM] | activity, negative = inhibition [5] 1.51% [at 11.6 µM] | redox activity (% of DA3003) [6] 7.69% [at 11.5 µM]

COc1ccc2nc(-c3cc(OC)c(OC)c(OC)c3)cc(C(=O)NCC(=O)Nc3ccc(C(C)=O)cc3)c2c1
inactive: Potency [1] | Potency [2] | Potency [3] | Potency [4] | Potency [5] | Potency [6]

COc1ccc(-n2c(SCCCN3C(=O)c4cccc5cccc(c45)C3=O)nnc2-c2ccncc2)cc1
inactive: Potency [1] | Potency [2] | Potency [3] | Potency [4] | Potency [5] | Potency [6]

O=C(NCc1ccccc1)c1ccc2c(=O)n(-c3cccc(C(F)(F)F)c3)c(=S)[nH]c2c1
inactive: Potency [1] | Potency [2] | Potency [3] | Potency [4] | Potency [5] | Potency [6]

C/C=C(\C)C(=O)O[C@@H]1[C@@H](C)[C@]2(O)[C@@H]3C=C(C)C(=O)[C@H]3CC(CO)=C[C@H]2C2C(C)(C)[C@@]21OC(=O)C(C)CC (some centres undefined)
inactive: Potency [1] | Potency [2] | Potency [3] | Potency [4] | Potency [5] | Potency [6]

Cc1ccc(S(=O)(=O)N2CCC[C@H]2c2ccc(F)cc2)cc1
inactive: Potency [1] | Potency [2] | Potency [3] | Potency [4] | Potency [5] | Potency [6]

O=C(CSc1nc2ccccc2c(=O)n1-c1ccccc1)Nc1ccc2c(c1)CCC2
inactive: Potency [1] | Potency [2] | Potency [3] | Potency [4] | Potency [5] | Potency [6]

CCC(CC)C(=O)OC12C(OC(=O)C(C)C)C(C)C3(O)C(C=C(CO)CC4(O)C(=O)C(C)=CC43)C1C2(C)C (centres undefined)
inactive: Potency [1] | Potency [2] | Potency [3] | Potency [4] | Potency [5] | Potency [6]

COC1=CC(=O)C=C(C)C12Oc1c(Cl)c(OC)cc(OC)c1C2=O (centres undefined)
inactive: Potency [1] | Potency [2] | Potency [3] | Potency [4] | Potency [5] | Potency [6]

CC(=O)O[C@@H]1C[C@@]2(C)C(CC[C@]3(C)C2CC=C2C4CC(C)(C)CC[C@]4(C(=O)O)CC[C@]23C)C(C)(C)[C@H]1O (some centres undefined)
inactive: Potency [1] | Potency [2] | Potency [3] | Potency [4] | Potency [5] | Potency [6]

C=C1CC[C@H]2C(=C)CC[C@H]3C(=C)C(=O)O[C@@H]3[C@@H]12
inactive: Potency [1] | Potency [2] | Potency [3] | Potency [4] | Potency [5] | Potency [6]

CC(=O)O[C@@H]1C[C@]2(C)[C@@]3(CCC4[C@@]5(C)CC[C@H](O[C@@H]6O[C@H](C(=O)O)[C@@H](O)[C@H](OC7OC(CO)C(O)C(O)[C@H]7O[C@@H]7O[C@@H](C)[C@H](O)[C@@H](O)[C@H]7O[C@@H]7OC[C@](O)(CO)[C@H]7O)[C@H]6OC6OC(CO)C(O)C(O)C6O)C(C)(C)C5CC[C@]42C)OC[C@@]12CCC(C)(C)CC23 (some centres undefined)
inactive: activity, negative = inhibition [1] -11.2% [at 9.52 µM] | activity change, negative = inhibition [2] -2.16% [at 9.73 µM] | activity change, negative = inhibition [3] -3.18% [at 11.6 µM] | activity change, negative = thiol reactive [4] 238% [at 11.5 µM] | activity, negative = inhibition [5] 0.912% [at 11.6 µM] | redox activity (% of DA3003) [6] 8.79% [at 11.5 µM]

COc1cccc(-c2cc(F)ccc2C2Cc3nc(N)nc(C)c3C(=O)N2)n1 (centres undefined)
inactive: Potency [1] | Potency [2] | Potency [3] | Potency [4] | Potency [5] | Potency [6]

Nc1nc2c(nc(Br)n2[C@@H]2O[C@@H]3COP(=O)(O)O[C@H]3[C@H]2O)c(=O)[nH]1
inactive: Potency [1] | Potency [2] | Potency [3] | Potency [4] | Potency [5] | Potency [6]

COc1cc([C@H]2O[C@H](c3cc(OC)c4c(c3)OCO4)[C@H](C)[C@H]2C)cc(OC)c1OC
inactive: Potency [1] | Potency [2] | Potency [3] | Potency [4] | Potency [5] | Potency [6]

CC(=O)Nc1cccc(Nc2ncnc(N3CCC(OCc4ccc(OC(F)(F)F)cc4)CC3)n2)c1C
inactive: Potency [1] | Potency [2] | Potency [3] | Potency [4] | Potency [5] | Potency [6]

N#Cc1cc(CN2CCC(Nc3ncnc4sc(Cl)cc34)CC2)ccc1F
inactive: Potency [1] | Potency [2] | Potency [3] | Potency [4] | Potency [5] | Potency [6]

N#Cc1ccc2ncnc(NCCc3ccccc3)c2c1
inactive: Potency [1] | Potency [2] | Potency [3] | Potency [4] | Potency [5] | Potency [6]
